Test results reported in article PMC5540273 (PLoS ONE, 2017).

system: ACVR2A; details: concentration: 1 μM, replicates: in singlicate; n = 1
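Note: KINOMEscan kinase panel screen.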

Compound	%Inh [%]
Cc1ccc(C(=O)N2CC[C@@H](O)C2)cc1-n1c(C)cc(OCc2ccc(F)cc2F)c(Br)c1=O	31
c1ccc(Oc2ccc(Nc3ccnc4cc(-c5ccc(CNCCN6CCOCC6)o5)ccc34)cc2)nc1 [GW567145]	0
CC(C)c1nc(-c2cccc(NS(=O)(=O)c3c(F)cccc3F)c2F)c(-c2ccnc(Nc3ccc(N4CCOCC4)nc3)n2)s1 [GSK2008607]	0
c1ccc(-c2cnc3nccnn23)cc1 [AH20685]	0
CCn1c(-c2nonc2N)nc2c(C#CC(C)(C)O)nc(OC[C@H](N)c3ccccc3)cc21 [GSK943949]	0
CSc1cccc2c(-c3ccncn3)c(-c3ccc(F)cc3)nn12 [GW514786]	0
FC(F)(F)c1ccc(/C=C/c2cncnc2Nc2ccc3[nH]c(Cc4ccccc4)nc3c2)cc1 [GW709199]	24
C[C@@H](Oc1cc(-n2cnc3cc(-c4ccnc(NCCS(C)(=O)=O)c4)ccc32)sc1C(N)=O)c1ccccc1Cl [GSK907232]	0
O=C(Nc1n[nH]c2cc(-c3ccoc3)ccc12)C1CC1 [SB-738481]	19
CC(C)(C)c1ccc2nccc(Nc3cccc(O)c3)c2c1 [GW856795]	26
Cl.Cl.NCC(NC(=O)c1cc(-c2ccccc2)c(-c2ccnc3[nH]ccc23)s1)c1ccccc1 (stereo not shown) [GSK1321561]	4
CCc1ccc(-c2ccc3c(c2)-c2c(cnn2C)S(=O)(=O)N3C)cc1	5
Cl.Cl.NCC(NCc1ccc(-c2ccnc3[nH]ccc23)s1)c1ccccc1 (stereo not shown) [GSK1321565]	0
Cl.NC(=O)c1cccc(Nc2nccc(Nc3ccc(Oc4c(Cl)cccc4Cl)c(Cl)c3)n2)c1 [GW659009]	0
Cc1ccc(C)c(NC(=O)NC2CCN(c3ccnc(Nc4ccc(F)cc4)n3)C2)c1 (stereo not shown) [GSK1379720]	0
COC(=O)Nc1nc2cc(Oc3ccc(NC(=O)Nc4cc(C(F)(F)F)ccc4F)cn3)ccc2[nH]1.Cl.Cl [GW681170]	0
Cn1cc(-c2[nH]c3cc(NC(=O)[C@H](N)C4CCCCC4)cc4c3c2C=NNC4=O)cn1	81
CCn1c(-c2nonc2N)nc2c(C#CC(C)(C)O)ncc(OCCCCN)c21.O=C(O)C(F)(F)F.O=C(O)C(F)(F)F [GSK507274]	7
NCCCC(NC(=O)c1cc(Br)c(-c2ccnc3[nH]ccc23)s1)c1ccccc1.O=C(O)C(F)(F)F.O=C(O)C(F)(F)F (stereo not shown) [GSK1287544]	0

Compound	%Inh [%]
Cc1ccc(C(=O)Nc2ccc(Nc3ccnc4cc(-c5nccs5)ccc34)cc2O)cc1.Cl [GW494702]	0
CN(C)S(=O)(=O)c1cc(-c2ccc3nccc(-c4cccc(S(N)(=O)=O)c4)c3c2)cnc1N [GSK1669921]	0
COc1ccc(Nc2nccc(NCCNC(=O)c3cc4ccccc4s3)n2)cc1 [GSK1379896]	0
Cc1ccc(F)c(C(=O)Nc2cccc(-c3nn4ccccc4c3-c3ccnc(Nc4cccc(F)c4)n3)c2)c1F [GSK361061]	7
Nc1n[nH]c2cnc(-c3ccccc3)cc12 [SB-642124]	0
Cc1cccc(NC(=O)Nc2ccc(Oc3ncnc4ccn(C)c34)cc2)c1	2
COc1cc2c(cc1OCCN1CCNCC1)ncc1c3ccc(C#N)cc3[nH]c21	0
Fc1ccc(-c2ncn(C3CCNCC3)c2-c2ccnc(Oc3ccc(-c4ccccc4)cc3)n2)cc1 [SB-245391]	19
CC(=O)Nc1nc2cnc(Nc3cc(NC(=O)c4cccc(C5(C#N)CC5)c4Cl)ccc3C)nc2s1	0
O=C(O)C(F)(F)F.O=C(O)C(F)(F)F.O=c1[nH]ccc2nc(N[C@@H]3CCCNC3)nc(Nc3ccc(S(=O)(=O)N4CCOCC4)cc3)c12 [GSK2177277]	29
Oc1cc(Nc2ccnc3cc(I)ccc23)ccc1F [GW552771]	100
COc1cccc(C(=O)Nc2cccc(Oc3ccc4nc(NC(=O)C5CC5)cn4n3)c2)c1	1
O=C(Nc1cccc(Oc2ccc3nc(NC(=O)C4CC4)cn3n2)c1)c1ccccc1C(F)(F)F	16
Clc1ccc(-c2nn3ncccc3c2-c2ccnc(Nc3ccc4c(c3)OCCO4)n2)cc1 [GW829116]	14
O=C(Nc1cccc(-c2nn3ccccc3c2-c2ccnc(Nc3cccc(F)c3)n2)c1)c1c(F)ccc(F)c1Cl [GSK357952]	16
COC(=O)Nc1nc2ccc(Oc3ccc(NC(=O)Nc4cc(C(F)(F)F)ccc4F)cc3)cc2n1C.Cl [GW692089]	0
O=C(Nc1cccc(-c2nn3ncccc3c2-c2ccnc(Nc3ccccc3)n2)c1)c1c(F)cccc1F [GSK198271]	0
CN1CCN(CCCNc2nccc(-c3c(-c4ccc(F)cc4)nn4cc(C(F)(F)F)ccc34)n2)CC1 [GW621581]	0
